Among the data in publication PMC9838217, “Structure of SALL4 zinc finger domain reveals link between AT-rich DNA binding and Okihiro syndrome” are binding signal values, retold here.

Positions count from the first letter of the chain named.

Holding throughout (test): HT-SELEX; high values mean tight binding
What all share (details): protein: recombinant; vector His6-GST; dsDNA, one strand shown

One test deals with T1, SALL4 ZFC4 WT (HT-SELEX) (Mus musculus, UniProt Q8BX22 870-940).
T1 sequence: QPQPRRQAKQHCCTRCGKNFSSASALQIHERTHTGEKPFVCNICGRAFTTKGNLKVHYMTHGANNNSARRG
An outline of the steps:
(§1)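 In triplicate selections of up to 6 cycles, purified recombinant mouse SALL4 zinc finger cluster 4 (residues 870–940, 1 µg) was incubated 10 min at room temperature with library DNA (1.5 µg, then 200 ng) in 100 µl of 10 mM Tris–HCl pH 7.5, 50 mM NaCl, poly(dI-dC) and DTT, and complexes were captured on Ni2+ beads, washed and PCR-amplified. Sequencing was done on MiSeq with scanning for 6-mers. The binding signal is each canonical k-mer's read fraction, reported as fold change against the initial random library.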

In test [1] the target is T2, SALL4 ZFC4 R900W (HT-SELEX) (Mus musculus, UniProt Q8BX22 870-940, R900W).
T2 sequence: T1 sequence with R31W
An outline of the steps:
as §1

The target in test [2] is T3, SALL4 ZFC4 G921D (HT-SELEX) (Mus musculus, UniProt Q8BX22 870-940, G921D).
T3 sequence: T1 sequence with G52D
The essentials: as §1

As for AACCTC, the binding signal with SALL4 ZFC4 WT (HT-SELEX) was determined as 0.87 ± 0.0372 fold-change vs cycle 0; in test [1] it was 0.961 ± 0.043 fold-change vs cycle 0; in test [2], 1.02 ± 0.0516 fold-change vs cycle 0.

With ATGGTC, the binding signal was 0.721 ± 0.0351 fold-change vs cycle 0 with SALL4 ZFC4 WT (HT-SELEX), 0.8234 ± 0.00272 fold-change vs cycle 0 in test [1] and 0.902 ± 0.0335 fold-change vs cycle 0 in test [2].

As to GATAAC, the results for the binding signal (in the test with SALL4 ZFC4 WT (HT-SELEX); in test [1]; in test [2]) were 1.49 ± 0.117 fold-change vs cycle 0, 1.52 ± 0.136 fold-change vs cycle 0 and 1.44 ± 0.166 fold-change vs cycle 0, respectively.

For the sequence CATAGC, the binding signal with SALL4 ZFC4 WT (HT-SELEX) was 0.663 ± 0.0317 fold-change vs cycle 0; in test [1], 0.746 ± 0.0368 fold-change vs cycle 0; in test [2], 0.844 ± 0.0408 fold-change vs cycle 0.

As to TGAAAA, the figures for the binding signal (with SALL4 ZFC4 WT (HT-SELEX); in test [1]; in test [2]) were 2.04 ± 0.151 fold-change vs cycle 0, 1.73 ± 0.0528 fold-change vs cycle 0 and 1.57 ± 0.0962 fold-change vs cycle 0, respectively.

In the case of AGGGGG, the figures for the binding signal (with SALL4 ZFC4 WT (HT-SELEX); in test [1]; in test [2]) were 0.323 ± 0.0254 fold-change vs cycle 0, 0.375 ± 0.0258 fold-change vs cycle 0 and 0.443 ± 0.0497 fold-change vs cycle 0, respectively.

Take GAGCAA: the binding signal is 0.613 ± 0.0271 fold-change vs cycle 0 with SALL4 ZFC4 WT (HT-SELEX), 0.69 ± 0.0379 fold-change vs cycle 0 in test [1] and 0.797 ± 0.00723 fold-change vs cycle 0 in test [2].

Turning to GGTAAC, the binding signal was found to be 0.927 ± 0.0412 fold-change vs cycle 0 with SALL4 ZFC4 WT (HT-SELEX), 1.08 ± 0.0236 fold-change vs cycle 0 in test [1] and 1.06 ± 0.0314 fold-change vs cycle 0 in test [2].

On to AACTTA, for which the values for the binding signal (in the test with SALL4 ZFC4 WT (HT-SELEX); in test [1]; in test [2]) were 2.13 ± 0.126 fold-change vs cycle 0, 2.11 ± 0.126 fold-change vs cycle 0 and 1.89 ± 0.231 fold-change vs cycle 0, respectively.

On to AAGAGA, for which the results for the binding signal (in the test with SALL4 ZFC4 WT (HT-SELEX); in test [1]; in test [2]) were 1.45 ± 0.0335 fold-change vs cycle 0, 1.67 ± 0.0544 fold-change vs cycle 0 and 1.48 ± 0.103 fold-change vs cycle 0, respectively.

On to AGGACG, for which the binding signal with SALL4 ZFC4 WT (HT-SELEX) worked out at 0.361 ± 0.014 fold-change vs cycle 0; in test [1], 0.462 ± 0.00636 fold-change vs cycle 0; in test [2] it was 0.558 ± 0.0296 fold-change vs cycle 0.

ATTTGC: the binding signal is 0.914 ± 0.0535 fold-change vs cycle 0 in the test with SALL4 ZFC4 WT (HT-SELEX), 0.9 ± 0.0391 fold-change vs cycle 0 in test [1] and 0.981 ± 0.0312 fold-change vs cycle 0 in test [2].

Consider ACACAA, for which the binding signal in the test with SALL4 ZFC4 WT (HT-SELEX) was found to be 1.07 ± 0.0495 fold-change vs cycle 0; in test [1], 1.2 ± 0.0676 fold-change vs cycle 0; in test [2], 1.19 ± 0.0605 fold-change vs cycle 0.

ATATTG: the binding signal with SALL4 ZFC4 WT (HT-SELEX) was 2.19 ± 0.214 fold-change vs cycle 0; in test [1] it was 1.8 ± 0.105 fold-change vs cycle 0; in test [2] it was 1.69 ± 0.149 fold-change vs cycle 0.

Take AGTTAG: the binding signal with SALL4 ZFC4 WT (HT-SELEX) came out at 1.428 ± 0.0117 fold-change vs cycle 0; in test [1], 1.56 ± 0.0647 fold-change vs cycle 0; in test [2], 1.46 ± 0.0871 fold-change vs cycle 0.

Turning to CGTAAA, the binding signal was found to be 1 ± 0.0348 fold-change vs cycle 0 with SALL4 ZFC4 WT (HT-SELEX), 1.08 ± 0.0147 fold-change vs cycle 0 in test [1] and 1.05 ± 0.0379 fold-change vs cycle 0 in test [2].

With ACAGAA, the binding signal in the test with SALL4 ZFC4 WT (HT-SELEX) worked out at 1.26 ± 0.036 fold-change vs cycle 0; in test [1] it was 1.37 ± 0.0837 fold-change vs cycle 0; in test [2], 1.3 ± 0.0881 fold-change vs cycle 0.

With CCCCAA, the binding signal with SALL4 ZFC4 WT (HT-SELEX) was determined as 0.421 ± 0.0191 fold-change vs cycle 0; in test [1], 0.471 ± 0.00864 fold-change vs cycle 0; in test [2] it was 0.561 ± 0.0695 fold-change vs cycle 0.

In the case of CCCATA, the binding signal with SALL4 ZFC4 WT (HT-SELEX) turned out to be 0.844 ± 0.0635 fold-change vs cycle 0; in test [1], 0.917 ± 0.0435 fold-change vs cycle 0; in test [2] it was 0.905 ± 0.0367 fold-change vs cycle 0.

As to AATCCA, the binding signal came to 1.41 ± 0.0345 fold-change vs cycle 0 with SALL4 ZFC4 WT (HT-SELEX), 1.44 ± 0.0422 fold-change vs cycle 0 in test [1] and 1.37 ± 0.0637 fold-change vs cycle 0 in test [2].

For ATATGC, the binding signal turned out to be 1.17 ± 0.106 fold-change vs cycle 0 with SALL4 ZFC4 WT (HT-SELEX), 1.07 ± 0.0294 fold-change vs cycle 0 in test [1] and 1.13 ± 0.0399 fold-change vs cycle 0 in test [2].

Take CGACTC: the binding signal with SALL4 ZFC4 WT (HT-SELEX) came out at 0.311 ± 0.0133 fold-change vs cycle 0; in test [1], 0.391 ± 0.0309 fold-change vs cycle 0; in test [2] it was 0.53 ± 0.0873 fold-change vs cycle 0.

Consider ACTGTG, for which the values for the binding signal (with SALL4 ZFC4 WT (HT-SELEX); in test [1]; in test [2]) were 0.743 ± 0.0431 fold-change vs cycle 0, 0.842 ± 0.0558 fold-change vs cycle 0 and 0.876 ± 0.035 fold-change vs cycle 0, respectively.

For the sequence GGCAAA, the binding signal with SALL4 ZFC4 WT (HT-SELEX) came out at 0.399 ± 0.0111 fold-change vs cycle 0; in test [1], 0.457 ± 0.0213 fold-change vs cycle 0; in test [2], 0.604 ± 0.0748 fold-change vs cycle 0.

Consider ATTTTC, for which the binding signal with SALL4 ZFC4 WT (HT-SELEX) stood at 1.99 ± 0.115 fold-change vs cycle 0; in test [1] it was 1.68 ± 0.0202 fold-change vs cycle 0; in test [2], 1.56 ± 0.0749 fold-change vs cycle 0.

As to TAACTA, the values for the binding signal (with SALL4 ZFC4 WT (HT-SELEX); in test [1]; in test [2]) were 2.23 ± 0.0839 fold-change vs cycle 0, 2.06 ± 0.126 fold-change vs cycle 0 and 1.82 ± 0.187 fold-change vs cycle 0, respectively.

Take CGAACA: the binding signal with SALL4 ZFC4 WT (HT-SELEX) stood at 0.588 ± 0.0204 fold-change vs cycle 0; in test [1] it was 0.694 ± 0.0214 fold-change vs cycle 0; in test [2], 0.787 ± 0.0244 fold-change vs cycle 0.

On to GACGTC, for which the figures for the binding signal (with SALL4 ZFC4 WT (HT-SELEX); in test [1]; in test [2]) were 0.306 ± 0.00649 fold-change vs cycle 0, 0.386 ± 0.024 fold-change vs cycle 0 and 0.522 ± 0.0468 fold-change vs cycle 0, respectively.

On to ACCATC, for which the binding signal in the test with SALL4 ZFC4 WT (HT-SELEX) came out at 0.858 ± 0.0322 fold-change vs cycle 0; in test [1], 0.944 ± 0.0334 fold-change vs cycle 0; in test [2], 0.994 ± 0.0236 fold-change vs cycle 0.

Consider GGATAC, for which the binding signal with SALL4 ZFC4 WT (HT-SELEX) came out at 0.871 ± 0.0477 fold-change vs cycle 0; in test [1], 1.02 ± 0.0352 fold-change vs cycle 0; in test [2] it was 1.03 ± 0.0426 fold-change vs cycle 0.

Take AAGATA: the binding signal with SALL4 ZFC4 WT (HT-SELEX) was 2.25 ± 0.105 fold-change vs cycle 0; in test [1], 2.22 ± 0.148 fold-change vs cycle 0; in test [2] it was 1.9 ± 0.223 fold-change vs cycle 0.

With GCTGTA, the binding signal was determined as 0.574 ± 0.0425 fold-change vs cycle 0 with SALL4 ZFC4 WT (HT-SELEX), 0.653 ± 0.0229 fold-change vs cycle 0 in test [1] and 0.75 ± 0.0402 fold-change vs cycle 0 in test [2].

For CATTTA, the figures for the binding signal (with SALL4 ZFC4 WT (HT-SELEX); in test [1]; in test [2]) were 1.86 ± 0.0709 fold-change vs cycle 0, 1.83 ± 0.108 fold-change vs cycle 0 and 1.69 ± 0.163 fold-change vs cycle 0, respectively.

In the case of CAACGA, the binding signal in the test with SALL4 ZFC4 WT (HT-SELEX) worked out at 0.626 ± 0.036 fold-change vs cycle 0; in test [1], 0.7439 ± 0.00396 fold-change vs cycle 0; in test [2], 0.81 ± 0.0225 fold-change vs cycle 0.

Regarding GCTCCA, the binding signal in the test with SALL4 ZFC4 WT (HT-SELEX) was 0.305 ± 0.0228 fold-change vs cycle 0; in test [1] it was 0.37 ± 0.0101 fold-change vs cycle 0; in test [2], 0.505 ± 0.0396 fold-change vs cycle 0.

Consider TTCGAA, for which the binding signal turned out to be 1.05 ± 0.0775 fold-change vs cycle 0 with SALL4 ZFC4 WT (HT-SELEX), 1.14 ± 0.0752 fold-change vs cycle 0 in test [1] and 1.15 ± 0.0514 fold-change vs cycle 0 in test [2].

As for CATCCA, the binding signal in the test with SALL4 ZFC4 WT (HT-SELEX) amounted to 0.851 ± 0.0432 fold-change vs cycle 0; in test [1] it was 0.934 ± 0.0343 fold-change vs cycle 0; in test [2] it was 0.974 ± 0.0408 fold-change vs cycle 0.

Regarding GATCAC, the results for the binding signal (with SALL4 ZFC4 WT (HT-SELEX); in test [1]; in test [2]) were 0.862 ± 0.0581 fold-change vs cycle 0, 1.01 ± 0.0278 fold-change vs cycle 0 and 1.11 ± 0.0305 fold-change vs cycle 0, respectively.

Turning to ACCATG, the figures for the binding signal (with SALL4 ZFC4 WT (HT-SELEX); in test [1]; in test [2]) were 0.8385 ± 0.0023 fold-change vs cycle 0, 0.925 ± 0.0262 fold-change vs cycle 0 and 0.997 ± 0.0244 fold-change vs cycle 0, respectively.

For the sequence AGAGAG, the binding signal stood at 0.922 ± 0.0426 fold-change vs cycle 0 with SALL4 ZFC4 WT (HT-SELEX), 1.09 ± 0.0215 fold-change vs cycle 0 in test [1] and 1.14 ± 0.0249 fold-change vs cycle 0 in test [2].

With ATAAAC, the binding signal stood at 2.24 ± 0.173 fold-change vs cycle 0 with SALL4 ZFC4 WT (HT-SELEX), 2.02 ± 0.13 fold-change vs cycle 0 in test [1] and 1.76 ± 0.163 fold-change vs cycle 0 in test [2].

As to ACATAT, the binding signal with SALL4 ZFC4 WT (HT-SELEX) was 2.28 ± 0.213 fold-change vs cycle 0; in test [1], 1.97 ± 0.122 fold-change vs cycle 0; in test [2], 1.75 ± 0.16 fold-change vs cycle 0.
